Active and inactive are the calls of the source.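 How the source made its calls, unless noted: active means compound raises GLP1 secretion from the human gut endocrine cells, with no numeric limit stated; inactive means the rest.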
Legend:
[1] = stimulators of nuclear beta-catenin in C2C12, primary screen, imaging, WNT3A-conditioned medium, mouse C2C12, NPC library (AID 1117326; in the data active means nuclear beta-catenin stimulation mostly above about 4.2%, no sharp cut-off; inactive means mostly below about 10%; further: reference of the scale not given here); settings: stronger effect = higher value
[2] = stimulators of insulin release from INS-1E, primary screen, cell-based, 5 mM glucose, NPC library (AID 1117329;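 active means compound raises insulin release from rat beta cells at 5 mM glucose, no numeric limit stated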; further: reference of the scale not given here); settings: rat INS-1E insulin secretion, at 10 µM, stronger effect = higher value
[3] = growth inhibition of GSK3B-pretreated HCT116 cells – cell-based, CellTiter-Glo, 0.2 to 20 µM (AID 1117336;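 active means compounds lowering colon cancer cell viability after pretreatment blocking the GSK3B kinase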); settings: HCT116 viability after GSK3B inhibitor, at 20 µM, stronger effect = higher value
[4] = inhibition of endothelial tube formation, primary screen, imaging, VEGF stimulated, CD31 staining, tube area, NPC library (AID 1117340;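 active means compound that reduces growth-factor-driven endothelial tube area in a mixed cell culture, no cutoff stated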); settings: VEGF-stimulated ADSC/ECFC co-culture, at 10 µM, stronger effect = higher value
[5] = glucagon-like peptide 1 release enhancers, primary assay, NCI-H716 cell line, NPC library (AID 1117341); settings: NCI-H716 cells, at 10 µM, stronger effect = higher value; further: reference of the scale not given here
[6] = HCT116 colon cancer cell growth inhibition, primary screen, CellTiter-Glo luminescence, NPC library (AID 1117342;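 active means compounds that lower survival of HCT116 colon cancer cells in the luminescence readout, no numeric limit stated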); settings: at 20 µM (top of the series)
[7] = CellTiter-Glo luminescent readout of SW480 viability loss, NPC library primary (AID 1117343;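 active means compounds that lower viability of the colon cancer cells in the luminescence readout, with no numeric limit stated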); settings: CellTiter-Glo luminescence; at 20 µM (top of the series)
[8] = decreased DLD-1 cellular survival, CellTiter-Glo luminescent readout, NPC compound collection, primary HTS (AID 1117346;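 active means compounds that lower survival of DLD-1 colon cancer cells in the luminescence readout, no cutoff given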); settings: DLD-1 viability, CellTiter-Glo luminescence; at 20 µM (top of the series)

S=C(SSC(=S)N1CCCCC1)N1CCCCC1
inactive: nuclear beta-catenin stimulation ([1]; at 10 µM) 1.8% | insulin secretion stimulation [2] -2.6% | viability decrease [3] -2.9% | tube area decrease [4] 8.9% | GLP1 secretion stimulation [5] -2.3% | inhibition of viability [6] -14.8% | viability decrease (inhibition) [7] 13.2% | viability decrease (inhibition) [8] -3.5%
0.4%: nuclear beta-catenin stimulation ([1]; stimulation, at 2 µM)

O=c1[nH]c2ccccc2n1C1CCNCC1
inactive: nuclear beta-catenin stimulation ([1]; at 10 µM) 0.8% | insulin secretion stimulation [2] -0.9% | viability decrease [3] -5% | tube area decrease [4] -5.4% | GLP1 secretion stimulation [5] 1.9% | inhibition of viability [6] -8.2% | viability decrease (inhibition) [7] -13.1% | viability decrease (inhibition) [8] 7.3%
-0.9%: nuclear beta-catenin stimulation ([1]; stimulation, at 2 µM)

Oc1ccc2[nH]cc(CCCCN3CC=C(c4ccccc4)CC3)c2c1
inactive: nuclear beta-catenin stimulation ([1]; at 10 µM) 12.1% | insulin secretion stimulation [2] 1.8% | GLP1 secretion stimulation [5] 5.1%
active: viability decrease [3] 81.3% | tube area decrease [4] 76.6% | inhibition of viability [6] 85% | viability decrease (inhibition) [7] 102% | viability decrease (inhibition) [8] 81.4%
4%: nuclear beta-catenin stimulation ([1]; stimulation, at 2 µM)

Nc1ccc(N)cc1
inactive: nuclear beta-catenin stimulation ([1]; at 10 µM) -0.1% | insulin secretion stimulation [2] -3.1% | viability decrease [3] -2.35% | tube area decrease [4] -29.4% | GLP1 secretion stimulation [5] 4.2% | viability decrease (inhibition) [8] -15.2%
active: inhibition of viability [6] 51% | viability decrease (inhibition) [7] 84.1%
0.8%: nuclear beta-catenin stimulation ([1]; stimulation, at 2 µM)

C[C@]12CC[C@H]3[C@@H](CC=C4C[C@@H](O)CC[C@@]43C)[C@@H]1CC[C@@H]2O
-0.3%: nuclear beta-catenin stimulation ([1]; stimulation, at 2 µM)
inactive: nuclear beta-catenin stimulation ([1]; at 10 µM) 2.9% | insulin secretion stimulation [2] -1% | viability decrease [3] 3.75% | tube area decrease [4] -14.6% | GLP1 secretion stimulation [5] -6% | inhibition of viability [6] 5.2% | viability decrease (inhibition) [7] 28.6% | viability decrease (inhibition) [8] 1.05%

C1CCC(NC2CCCCC2)CC1
inactive: nuclear beta-catenin stimulation ([1]; at 10 µM) 1.5% | insulin secretion stimulation [2] 1.3% | viability decrease [3] -4.15% | tube area decrease [4] -1.6% | GLP1 secretion stimulation [5] 0.1% | inhibition of viability [6] 7.9% | viability decrease (inhibition) [7] -22% | viability decrease (inhibition) [8] -4.45%
2%: nuclear beta-catenin stimulation ([1]; stimulation, at 2 µM)

CCCN(CCC)C(=O)Cc1c(-c2ccc(Cl)cc2)nc2ccc(Cl)cn12
-0.8%: nuclear beta-catenin stimulation ([1]; stimulation, at 2 µM)
inactive: nuclear beta-catenin stimulation ([1]; at 10 µM) -2% | insulin secretion stimulation [2] 11.7% | viability decrease [3] 10.8% | tube area decrease [4] -7.3% | GLP1 secretion stimulation [5] -2.3% | inhibition of viability [6] 49.5% | viability decrease (inhibition) [7] 18% | viability decrease (inhibition) [8] 27.1%

O=C1C(I)=CC(=C(c2cc(I)c(O)c(I)c2)c2ccccc2C(=O)O)C=C1I
inactive: insulin secretion stimulation [2] -0.1% | GLP1 secretion stimulation [5] -3.3%
1.8%: nuclear beta-catenin stimulation ([1]; stimulation, at 2 µM)
active: nuclear beta-catenin stimulation ([1]; at 10 µM) 43.7% | viability decrease [3] 98.7% | tube area decrease [4] 106% | inhibition of viability [6] 99.3% | viability decrease (inhibition) [7] 100% | viability decrease (inhibition) [8] 100%

O=C(CCCCl)c1ccc(F)cc1
inactive: nuclear beta-catenin stimulation ([1]; at 10 µM) -0.1% | insulin secretion stimulation [2] -0.9% | viability decrease [3] -6.5% | tube area decrease [4] -3.6% | GLP1 secretion stimulation [5] 0.1% | inhibition of viability [6] 3.2% | viability decrease (inhibition) [7] -14.9% | viability decrease (inhibition) [8] 5.8%
-0.7%: nuclear beta-catenin stimulation ([1]; stimulation, at 2 µM)

O=C(NC(O)C(Cl)(Cl)Cl)NC(O)C(Cl)(Cl)Cl (stereo unspecified)
-2.1%: nuclear beta-catenin stimulation ([1]; stimulation, at 2 µM)
inactive: nuclear beta-catenin stimulation ([1]; at 10 µM) 0.9% | insulin secretion stimulation [2] 9.2% | viability decrease [3] -2.2% | tube area decrease [4] 1.1% | GLP1 secretion stimulation [5] 0.1% | inhibition of viability [6] 7.9% | viability decrease (inhibition) [7] -28.2% | viability decrease (inhibition) [8] -0.1%

CCN(CC)C(=O)N[C@@H]1C=C2c3cccc4[nH]cc(c34)C[C@@H]2N(C)C1
-0.6%: nuclear beta-catenin stimulation ([1]; stimulation, at 2 µM)
inactive: nuclear beta-catenin stimulation ([1]; at 10 µM) 0.6% | insulin secretion stimulation [2] 2.6% | viability decrease [3] 8.2% | tube area decrease [4] -8.2% | GLP1 secretion stimulation [5] -1% | inhibition of viability [6] 12.2% | viability decrease (inhibition) [7] -11.8% | viability decrease (inhibition) [8] -5.3%

O=c1[nH]c2cc(Cl)ccc2n1C1CCNCC1
19.6%: nuclear beta-catenin stimulation ([1]; stimulation, at 2 µM)
inactive: nuclear beta-catenin stimulation ([1]; at 10 µM) 9.1% | insulin secretion stimulation [2] 3.8% | viability decrease [3] 1.8% | tube area decrease [4] -3.4% | GLP1 secretion stimulation [5] 10.2% | inhibition of viability [6] 29.9% | viability decrease (inhibition) [7] 10.3% | viability decrease (inhibition) [8] 12.5%

CCCCNCC(O)c1ccc(O)cc1 (stereo unspecified)
3.1%: nuclear beta-catenin stimulation ([1]; stimulation, at 2 µM)
inactive: nuclear beta-catenin stimulation ([1]; at 10 µM) -0.1% | insulin secretion stimulation [2] 2.3% | viability decrease [3] 0.3% | tube area decrease [4] 16.9% | GLP1 secretion stimulation [5] -2.1% | inhibition of viability [6] 8% | viability decrease (inhibition) [7] -1.7% | viability decrease (inhibition) [8] -9.2%

ClCCN1CCCC1
inactive: nuclear beta-catenin stimulation ([1]; at 10 µM) 0.7% | insulin secretion stimulation [2] 4% | viability decrease [3] 5.1% | tube area decrease [4] 9.9% | GLP1 secretion stimulation [5] -2.4% | inhibition of viability [6] -8.3% | viability decrease (inhibition) [7] 8.7% | viability decrease (inhibition) [8] 8.5%
-0.2%: nuclear beta-catenin stimulation ([1]; stimulation, at 2 µM)

Reference: PubChem BioAssay
